Screening data (PubChem BioAssay)
Rows were chosen to be rich in hits. Some 21% of all compounds tested hit in one or more screens of this group.
NS1 inh: qHTS Assay for Inhibitors of Influenza NS1 Protein Function. AID 2326, 2010. Potency, µM (doses to about 46.1 µM), without a hit: at the highest dose activity, positive = more growth. hit rate 0.4% among 270,000; calls by dose curve; note: potency is the fitted concentration of half-maximal effect; actives are rising curves; nearly all actives have a fitted effect of over 50% in size
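Growth recovery, yeast-based: influenza A NS1 expressed in S. cerevisiae causes slow growth, and suppressors are detected by OD600. The parent strain without NS1 is used as positive control.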
Pf growth 96h: Primary qHTS for delayed death inhibitors of the malarial parasite plastid, 96 hour incubation; P. falciparum luciferase reporter growth, 96 h; Potency, µM (titrated, usually from 28.7 µM), for inactives: top-dose activity change, negative = inhibition, actives largely listed as inhibitors; hit rate 6.9% among 320,000; AID 504834, 2011; note: potency is the fitted concentration of half-maximal effect; % is set by controls: 0 for no effect and ±100 for the full control effect
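Erythrocytes infected with luciferase-expressing P. falciparum were dispensed at 2% hematocrit and 0.05% parasitemia (final), then incubated with compounds 96 hours at 37 C in 5% CO2. Luminescence after detection reagent addition reported growth.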
Pf growth 48h: Primary qHTS for delayed death inhibitors of the malarial parasite plastid, 48 hour incubation | P. falciparum luciferase growth in erythrocytes, 48 h | Potency, µM (doses to about 28.7 µM), inactives show top-dose activity change, negative = inhibition, most hits filed as inhibitors | hit rate 5.9% among 310,000; note: potency is the fitted concentration of half-maximal effect; % is set by controls: 0 for no effect and ±100 for the full control effect
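Parasite viability was followed by luminescence of a genomically integrated firefly luciferase. Cultures held 0.1% parasitemia at 2% hematocrit (final), incubated under 5% CO2 at 37 C.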
Cycloheximide cs: Cycloheximide Counterscreen for Small Molecule Inhibitors of Shiga Toxin; AID 2314, 2010; hit rate 12% among 300,000; max response, %; cell reporter, cycloheximide protein synthesis inhibition counterscreen; in the data active = max response mostly above about 13%, no sharp cut-off; inactive = mostly below about 14%; note: read at 38.3 µM for the half of the compounds with a filed dose; 0% is about no effect
Shiga inhibitor: A qHTS for Small Molecule Inhibitors of Shiga Toxin. Vero cells, Shiga toxin protein synthesis inhibition reporter. inhibition, % at 38.7 µM. hit rate 9.2% among 290,000. AID 2315, 2010; in the data active = inhibition mostly above about 28%, no sharp cut-off; inactive = mostly below about 43%; note: 0% is about no effect
Starred values were filed as active, the others as inactive. Unless noted, calls come from the whole dose curve; as a rule, active = well fitted inhibition curve with a large enough effect; inconclusive = small, poorly fitted or top-dose-only effect, or another doubt; inactive = no such curve, though single readings can be large or run the other way.

For O=C(NNC(=O)C1C2C=CC(C2)C1C(=O)O)c1cc(Cl)ccc1O (configuration not stated) the results were NS1 inh 14.5%, Pf growth 96h -13.8%, Pf growth 48h 10.1%, Cycloheximide cs 19.3* and Shiga inhibitor 21.2.
N/C(=N\OS(=O)(=O)c1ccc(Cl)cc1)c1ccccn1 was read as Pf growth 96h -10.8%, Pf growth 48h 37.3%, Cycloheximide cs 16.9* and Shiga inhibitor 55.6*.
`COc1cccc(-c2nn(-c3ccc(C)cc3)cc2C(=O)NCC2CCCO2)c1` (configuration not stated) gave Pf growth 96h -23.2% and Pf growth 48h inconclusive.
CCOc1ccc(OCCn2nnc3ccccc3c2=O)cc1 was read as Pf growth 96h 116.0%, Pf growth 48h 354.3%, Cycloheximide cs 36.7* and Shiga inhibitor 58.5*.
`Cc1nc(N2CCN(S(=O)(=O)c3ccccc3)CC2)c2c3c(sc2n1)CC(C)CC3` (configuration not stated) gave NS1 inh -16.0%, Pf growth 96h 10.4µM*, Pf growth 48h inconclusive, Cycloheximide cs -1.5 and Shiga inhibitor 8.5.
Screening O=C(CC12CC3CC(CC(C3)C1)C2)NC(=S)NCc1ccco1 returned NS1 inh -0.5%, Pf growth 96h inconclusive, Pf growth 48h 13.1µM*, Cycloheximide cs 1.8 and Shiga inhibitor 20.0.
For O=C(O)c1cc(-c2ccc(Cl)s2)[nH]n1 the results were NS1 inh -0.7%, Pf growth 96h 18.4%, Pf growth 48h 8.4%, Cycloheximide cs -3.4 and Shiga inhibitor -3.6.
Screening Cc1cc(=O)[nH]c(N/N=C/c2c(C)nn(-c3ccc(F)cc3)c2Cl)n1 returned Pf growth 96h 10.4µM*, Pf growth 48h 4.65µM*, Cycloheximide cs -1.1 and Shiga inhibitor -12.0.
Screening NS(=O)(=O)c1ccc(NC(=O)COc2ccc(Cl)cc2)cc1 returned NS1 inh 3.3%, Pf growth 96h 25.0%, Cycloheximide cs -3.5 and Shiga inhibitor -7.2.
O=C(O)c1cc(Nc2cc(Cl)c3nonc3c2[N+](=O)[O-])ccc1O was read as NS1 inh 4.4%, Pf growth 96h 15.0%, Pf growth 48h 17.8%, Cycloheximide cs 2.5 and Shiga inhibitor -3.1.
Screening COC(=O)[C@@]1(Cc2ccc(F)cc2)[C@H]2c3cc(C(=O)N(C)C)n(CCc4ccc(OC)c(Br)c4)c3C[C@H]2CN1C(=O)c1ccccc1 returned NS1 inh -5.3%, Pf growth 96h 5.86µM*, Pf growth 48h inconclusive, Cycloheximide cs -1.1 and Shiga inhibitor -13.1.
Cc1ccc(S(=O)(=O)N2CCCCC2)cc1NC(=O)CCOc1ccccc1 was read as NS1 inh -5.1%, Pf growth 96h inconclusive, Pf growth 48h -24.1%, Cycloheximide cs 6.9 and Shiga inhibitor -7.9.
For COc1ccc(N2CCN(S(=O)(=O)c3ccc4c(c3)CC(C)N4C(=O)C3CC3)CC2)cc1 (configuration not stated) the results were NS1 inh 6.0%, Pf growth 96h inconclusive, Pf growth 48h 5.6%, Cycloheximide cs -2.8 and Shiga inhibitor -2.9.
`COc1ccccc1CN1CCCCC1c1cccnc1` (configuration not stated) gave NS1 inh -12.1%, Pf growth 48h 7.4%, Cycloheximide cs -1.6 and Shiga inhibitor 2.4.
O=C(N/N=C/c1c(O)n(Cc2ccco2)c(=O)[nH]c1=O)c1ccccc1 was read as NS1 inh -2.0%, Pf growth 96h 26.5%, Pf growth 48h 22.4%, Cycloheximide cs 33.7* and Shiga inhibitor 79.9.
O=C(Cc1cccs1)NCc1cccc(F)c1 was read as Pf growth 96h -3.0%, Pf growth 48h 76.3%, Cycloheximide cs 27.5 and Shiga inhibitor 40.5*.
C=C(C)Cn1c(CCNC(=O)CC)nc2ccccc21 was read as NS1 inh -3.6%, Pf growth 96h 17.1%, Pf growth 48h -6.5%, Cycloheximide cs -3.8 and Shiga inhibitor -4.6.
COc1ccc(C(=O)NCc2nnc(SCC(=O)Nc3nc4ccccc4s3)o2)cc1OC was read as NS1 inh 8.1%, Pf growth 96h 7.4%, Pf growth 48h -15.4%, Cycloheximide cs -4.0 and Shiga inhibitor 20.3.
For Cc1cccc(NC(=O)c2cc(-c3c(C)cc(C)cc3O)n[nH]2)c1 the results were NS1 inh 5.5%, Pf growth 96h 14.7µM*, Pf growth 48h 0.0%, Cycloheximide cs 27.6 and Shiga inhibitor 51.3*.
CC1(OC(=O)C2CCCC2)C(=O)C=C2C=C(c3ccsc3)N(C3CCCC3)C=C2C1=O (configuration not stated) was read as NS1 inh -3.3%, Pf growth 96h 10.4µM*, Pf growth 48h inconclusive, Cycloheximide cs -2.1 and Shiga inhibitor -5.4.
Screening CC(=O)N1c2ccc(S(=O)(=O)N3CCCCC3)cc2CC1C(=O)Nc1ccccc1C(F)(F)F (configuration not stated) returned NS1 inh 9.7%, Pf growth 96h inconclusive, Pf growth 48h -13.7%, Cycloheximide cs -4.7 and Shiga inhibitor -0.9.
Screening COC(=O)c1sc(-c2ccc(C(C)(C)C)cc2)cc1NC(=O)COCC(=O)O returned NS1 inh 14.1%, Pf growth 96h -17.8%, Pf growth 48h inconclusive, Cycloheximide cs 20.5* and Shiga inhibitor 43.7*.
Screening COCCC(C(=O)Oc1c(C(C)(C)C)cc(C)cc1C(C)(C)C)c1ccccc1 (configuration not stated) returned Pf growth 96h 5.22µM* and Pf growth 48h 8.28µM*.
`CC(=O)Nc1ccc(C(=O)Nc2nc(-c3cccnc3)cs2)cc1` gave Pf growth 96h 0.0%, Pf growth 48h -3.1%, Cycloheximide cs 15.4* and Shiga inhibitor 20.7.
For CCCn1c(=O)c(C(=O)NNS(=O)(=O)c2ccc(Cl)cc2)c(O)c2ccccc21 the results were NS1 inh 14.9%, Pf growth 96h 20.3%, Pf growth 48h 5.1%, Cycloheximide cs -2.6 and Shiga inhibitor -9.1.
`Cc1cc(=O)oc2cc(OCC(=O)NC3CC(C)(C)NC(C)(C)C3)c(Cl)cc12` gave NS1 inh -7.0%, Pf growth 96h -16.2%, Pf growth 48h -24.1%, Cycloheximide cs 15.7 and Shiga inhibitor -2.8.
For COc1cccc(-c2nc(=S)c3c(n2Cc2ccco2)CCCC3)c1 the results were NS1 inh 0.0%, Pf growth 96h 10.2%, Pf growth 48h inconclusive, Cycloheximide cs 0.7 and Shiga inhibitor -2.8.
CC(C)[C@@H](C(=O)N1CCCC1)N1C(=O)N2CCc3c([nH]c4ccccc34)[C@@]2(C)C1=O was read as NS1 inh -8.5%, Pf growth 96h 10.4µM*, Pf growth 48h inconclusive, Cycloheximide cs 1.4 and Shiga inhibitor -4.4.
Clc1ccccc1Sc1ccc(-c2ccccn2)s1 was read as NS1 inh -2.6%, Pf growth 96h -2.8%, Pf growth 48h 6.8%, Cycloheximide cs 7.9 and Shiga inhibitor 38.2.
For CC1CCN(C(=O)Nc2ccc3nsnc3c2)CC1 the results were NS1 inh -2.6%, Pf growth 96h 131.0%, Pf growth 48h 31.3%, Cycloheximide cs 19.6* and Shiga inhibitor 107.4*.
